Measured values: PubChem BioAssay AID489012 (National Center for Advancing Translational Sciences (NCATS), 2010)
Inconclusive results are not listed. Active and inactive are the calls of the source. Calls follow the shape of the dose curve; as a rule, active = well fitted activation curve with a large enough effect; inconclusive = small, poorly fitted or top-dose-only effect; inactive = no such curve, though single readings can be large or run the other way.

What follows are compounds tested against Relaxin receptor 1 (Homo sapiens) (UniProt Q9HBX9) (assay: qHTS Assay for Agonists of the Relaxin Receptor RXFP1: RXFP1 Hit Validation). Details: HEK293T-RXFP1 cAMP TR-FRET, 30 min; series mostly up to 115 µM; activation: at the top concentration.
Also: nearly all actives have a fitted effect of over 65% in size.
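For activation in this document: cAMP rise lowers the TR-FRET signal in lysed cells with PDE4 inhibitor present; 0% = buffer-only basal and 100% = 29 nM porcine relaxin.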
Potency is read from the fitted curve at half-maximal effect.

Chain of Relaxin receptor 1 (Homo sapiens) (Q9HBX9 whole entry, looked up): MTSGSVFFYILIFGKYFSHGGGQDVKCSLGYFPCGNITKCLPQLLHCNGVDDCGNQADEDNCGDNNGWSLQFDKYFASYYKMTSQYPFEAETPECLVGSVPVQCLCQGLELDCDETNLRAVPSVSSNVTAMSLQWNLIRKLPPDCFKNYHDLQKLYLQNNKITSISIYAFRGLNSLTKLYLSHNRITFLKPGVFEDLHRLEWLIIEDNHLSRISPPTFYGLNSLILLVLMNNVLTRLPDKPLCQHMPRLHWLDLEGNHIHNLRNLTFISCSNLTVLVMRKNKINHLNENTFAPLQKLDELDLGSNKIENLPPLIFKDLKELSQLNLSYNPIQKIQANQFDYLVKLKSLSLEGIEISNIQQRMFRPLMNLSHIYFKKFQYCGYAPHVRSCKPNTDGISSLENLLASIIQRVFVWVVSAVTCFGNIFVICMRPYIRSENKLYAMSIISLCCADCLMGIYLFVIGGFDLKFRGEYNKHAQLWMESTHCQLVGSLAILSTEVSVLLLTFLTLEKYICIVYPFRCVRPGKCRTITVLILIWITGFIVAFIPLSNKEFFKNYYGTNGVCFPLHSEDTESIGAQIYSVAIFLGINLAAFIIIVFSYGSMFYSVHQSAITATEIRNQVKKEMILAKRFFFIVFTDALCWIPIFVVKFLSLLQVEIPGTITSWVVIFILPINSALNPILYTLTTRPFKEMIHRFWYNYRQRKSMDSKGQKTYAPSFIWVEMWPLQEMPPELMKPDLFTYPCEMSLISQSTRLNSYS

Potency, active:
O=C(Nc1ccccc1C(=O)Nc1ccccc1C(=O)NCc1ccco1)c1ccco1 21.9 µM
CCOC(=O)c1sc(=NC(=O)c2ccc(S(=O)(=O)N(C)c3ccccc3)cc2)n(C)c1C 19.4 µM
O=C(NC1CCCCCC1)c1cc2c(=O)n3ccccc3nc2s1 34.6 µM
CC1CCN(S(=O)(=O)c2ccc3nc(N4CCN(c5ccccc5)CC4)ccc3c2)CC1 12.3 µM
O=C(OCc1nc2ccsc2c(=O)[nH]1)c1cccc(S(=O)(=O)N2CCOCC2)c1 34.6 µM
COc1ccccc1CNS(=O)(=O)c1cc(CN2C(=O)c3cccnc3C2=O)ccc1OC 30.9 µM
COc1ccc(Cl)cc1-c1n[nH]c(=S)o1 6.15 µM
Cc1noc(NS(=O)(=O)c2ccc(N3Cc4ccccc4C3=O)cc2)c1C 11.9 µM
O=C(Cn1cnc2c(nnn2-c2ccc(F)cc2)c1=O)NCC1CCCO1 (stereo unspecified) 8.7 µM
Nc1ncnc2c1ncn2[C@@H]1O[C@H](COS(=O)(=O)O)[C@@H](O)[C@H]1O 6.9 µM
CCc1nnc(NC(=O)CSc2nc(C)nc3c2c(=O)n(C)c(=O)n3C)s1 17.3 µM

activation, inactive:
CC(=O)Nc1ccc(NC(=O)CSc2ccc3nnc(-c4ccccn4)n3n2)cc1 26.3% [at 45 µM]
COC(=O)[C@@H]1C[C@@]2(O)[C@H](O)[C@H](O)[C@H](O)C[C@H]2N1Cc1cc(F)ccc1F 3.14%
Cc1ccc(CN(C)C(=O)c2ccc3c(c2)NC(=O)CS3)o1 -29.9%
CCOC(=O)CSc1nc(=O)n2cc(C)ccc2n1 20.1%
CCN(CC)CCCCCC(=O)Nc1ccccc1C(=O)Nc1ccccc1 -3.6% [at 125 µM]
O=C(Nc1ccccc1C(=O)N1CCOCC1)c1ccco1 3.67% [at 125 µM]
Cc1cc2c(SCC(=O)NCC3CCCO3)ncnc2s1 (stereo unspecified) 25.2%
O=C(NCc1nnc2c(C(F)(F)F)cc(Cl)cn12)c1cccnc1 24.5%
O=C(CN1C(=O)c2cccc3cccc(c23)C1=O)NCCN1CCOCC1 28.1% [at 45 µM]
CCOc1ccccc1NC(=O)CSc1ccc2nnc(-c3cccnc3)n2n1 29%
COC(=O)CCNC(=O)Cn1cnc2sc3c(c2c1=O)CCCC3 24.4%
CC(C)c1ccccc1NC(=O)c1ccccc1NC(=O)C1CCCCC1 5.99% [at 125 µM]
COC(=O)c1c(N2C(=O)CC(Sc3ncccc3C(=O)O)C2=O)sc(C)c1C (stereo unspecified) -8.76%
Cc1c(C(=O)NNc2cc(=O)n(C)c(=O)n2C)cccc1[N+](=O)[O-] 25.3% [at 45 µM]
Cc1ccccc1NC(=O)CNc1ccccc1C(=O)NCc1ccco1 5.5% [at 125 µM]
CC1CCCCN1C(=O)c1ccccc1NC(=O)c1ccco1 (stereo unspecified) -6.44% [at 125 µM]
Cn1c(N)c(C(=O)CSc2nnc(NC3CCCCC3)s2)c(=O)n(C)c1=O -27%
C=CCOc1c(Cl)cc(CNc2ccc(N(C)C)cc2)cc1OC 6.41%
CCCc1nc(SCC(=O)NCC2CCCO2)c2c(=O)n(C)c(=O)n(C)c2n1 (stereo unspecified) 26.1% [at 45 µM]
Cc1c(CCOC(=O)c2cc([N+](=O)[O-])ccc2Cl)sc[n+]1CCCCS(=O)(=O)[O-] 7.88%
CCOC(=O)CNC(=O)CSc1ccc2nnc(-c3cccnc3)n2n1 -30%
c1ccc(-c2nnc(-c3ccccn3)c(-c3ccccn3)n2)nc1 0.143%
C=C(C)C(=O)Nc1cccc(C2=NOC3(C2)C[C@@H](C(N)=O)N(C(=O)c2ccc(Cl)cc2)C3)c1 (stereo partly specified) 4.05%
Cc1ccc2cc(CN(C(=O)c3cccs3)c3ccccc3)c(=O)[nH]c2c1 2.01%
CN1CCN(C(=O)CCc2nnc3ccc(N4CCC5(CC4)OCCO5)nn23)CC1 19%
